Experimental data published in PubChem BioAssay AID1159580 (chemical genetic matrix, 2015).
In all, about 5,500 compounds went through this assay and about 2,000 (36%) were called active. Another 18% or so got no clear call; they are omitted. Cut-off read from the data, not from the text of the source: active = normalized growth mostly below about 0.91 (no sharp cut-off); inconclusive = no clear call, values can overlap the other calls; inactive = mostly above about 0.92. Some of the results follow.

Experiment: chemical genetic growth profiling, strain panel (AID 1159580);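 note: tested at 20 µM; growth read once vehicle control cultures reached saturation at 30 °C; 1 = growth at the plate median or of vehicle wells; lower values mean less growth of the strain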
Details: S. cerevisiae deletion strains, growth OD

Measured: normalized growth

C=CCc1ccc(OC)cc1
inactive: locus YAL021C, strain ccr4, hits give low values 0.982 | locus YAL026C, strain drs2, hits give low values 1.03 | locus YAL030W, strain snc1, hits give low values 1 | locus YBL061C, strain skt5, hits give low values 1.01 | locus YBR009C, strain hhf1, hits give low values 1.01 | locus YBR023C, strain chs3, hits give low values 1.01 | locus YBR171W, strain sec66, hits give low values 1.01 | locus YBR231C, strain swc5, hits give low values 1.02 | locus YBR279W, strain paf1, hits give low values 0.995 | locus YCL011C, strain gbp2, hits give low values 0.988 | locus YCL016C, strain dcc1, hits give low values 1 | locus YCL069W, strain vba3, hits give low values 0.999 | locus YCR088W, strain abp1, hits give low values 1.01 | locus YDL005C, strain med2, hits give low values 1.02 | locus YDL040C, strain nat1, hits give low values 0.999 | locus YDR001C, strain nth1, hits give low values 1 | locus YDR069C, strain doa4, hits give low values 1.01 | locus YDR137W, strain rgp1, hits give low values 0.994 | locus YDR159W, strain sac3, hits give low values 1.06 | locus YDR195W, strain ref2 1 | locus YDR297W, strain sur2, hits give low values 1.04 | locus YDR334W, strain swr1, hits give low values 1.01 | locus YDR335W, strain msn5, hits give low values 0.996 | locus YDR392W, strain spt3, hits give low values 0.919 | locus YEL003W, strain gim4, hits give low values 1.01 | locus YEL037C, strain rad23, hits give low values 1.01 | locus YEL061C, strain CIN8 (second series), hits give low values 0.995 | locus YER015W, strain faa2, hits give low values 1.01 | locus YER016W, strain bim1, hits give low values 1.01 | locus YER111C, strain swi4, hits give low values 1 | locus YER155C, strain BEM2 (second series), hits give low values 1.04 | locus YFR010W, strain ubp6, hits give low values 1.03 | locus YGL167C, strain pmr1, hits give low values 1.01 | locus YGL173C, strain kem1, hits give low values 1.03 | locus YGL227W, strain vid30, hits give low values 1.01 | locus YGL240W, strain doc1, hits give low values 1.02 | locus YGL253W, strain hxk2, hits give low values 1.02 | locus YHR013C, strain ard1, hits give low values 1.01 | locus YHR027C, strain rpn1, hits give low values 1.01 | locus YHR030C, strain SLT2, hits give low values 1 | locus YHR079C, strain IRE1, hits give low values 0.989 | locus YHR142W, strain chs7, hits give low values 0.992 | locus YJL092W, strain hpr5, hits give low values 1.01 | locus YJL095W, strain BCK1 (second series), hits give low values 1.01 | locus YJL095W, strain BCK1, hits give low values 0.995 | locus YJL115W, strain asf1, hits give low values 1.01 | locus YJL129C, strain trk1, hits give low values 1.03 | locus YJL154C, strain vps35, hits give low values 1 | locus YJL164C, strain tpk1, hits give low values 0.98 | locus YJL166W, strain qcr8, hits give low values 1.01 | locus YJL187C, strain SWE1, hits give low values 0.997 | locus YJR066W, strain TOR1, hits give low values 0.939 | locus YKL160W, strain elf1, hits give low values 0.979 | locus YKR026C, strain gcn3, hits give low values 1.01 | locus YKR091W, strain srl3, hits give low values 1 | locus YLL001W, strain dnm1, hits give low values 0.996 | locus YLL026W, hits give low values 1.02 | locus YLL041C, strain sdh2, hits give low values 1 | locus YLR027C, strain aat2, hits give low values 1.02 | locus YLR113W, strain HOG1, hits give low values 0.992 | locus YLR221C, strain rsa3, hits give low values 1.03 | locus YLR258W, strain gsy2, hits give low values 0.999 | locus YLR262C, strain YPT6 (second series), hits give low values 0.992 | locus YLR320W, strain mms22, hits give low values 1.03 | locus YLR342W, strain FKS1, hits give low values 1.01 | locus YLR357W, strain rsc2, hits give low values 1.01 | locus YLR370C, strain arc18, hits give low values 0.995 | locus YLR384C, strain iki3, hits give low values 1.01 | locus YML120C, strain ndi1, hits give low values 0.986 | locus YMR058W, strain fet3, hits give low values 1.02 | locus YMR125W, strain sto1, hits give low values 0.967 | locus YMR129W, hits give low values 1.02 | locus YMR205C, strain PFK2, hits give low values 0.999 | locus YMR231W, strain pep5, hits give low values 1.01 | locus YNL071W, strain lat1, hits give low values 0.991 | locus YNL183C, strain NPR1, hits give low values 0.909 | locus YNL209W, strain ssb2, hits give low values 0.992 | locus YNL248C, strain rpa49, hits give low values 0.952 | locus YNL322C, strain KRE1 (second series), hits give low values 1 | locus YNR049C, strain mso1, hits give low values 1 | locus YOR001W, strain rrp6, hits give low values 1.02 | locus YOR070C, strain gyp1, hits give low values 1.02 | locus YOR080W, strain dia2, hits give low values 1.02 | locus YOR083W, strain WHI5, hits give low values 0.974 | locus YOR106W, strain vam3, hits give low values 0.988 | locus YOR231W, strain MKK1, hits give low values 1 | locus YOR265W, strain rbl2, hits give low values 1 | locus YOR270C, strain vph1, hits give low values 1.04 | locus YOR290C, strain snf2, hits give low values 0.956 | locus YPL051W, strain arl3, hits give low values 1.01 | locus YPL078C, strain atp4, hits give low values 0.96 | locus YPL106C, strain sse1, hits give low values 1 | locus YPL240C, strain hsp82, hits give low values 1.02 | locus YPL256C, strain CLN2, hits give low values 1
